Experimental data from PubChem BioAssay AID588519 (ICCB-Longwood Screening Facility, Harvard Medical School, 2011).
Among all 150,000 compounds or so, about 1,000 (0.67%) were called active. Rule as the data show it: active = % elongation below about 90%; inactive = the rest, inconclusive results apart. For the sample, actives were picked, then their nearest neighbours and some compounds at random.

Target: Genome polyprotein (Poliovirus type 1 (strain Mahoney)) (UniProt P03300)
Test: poliovirus RdRp elongation inhibitors, primary screen, biochemical, fluorescence polarization, total intensity (AID 588519); as to z-score: compound at 16.7 µg/mL
Conditions: poliovirus polymerase elongation, stronger effect = lower value; for % elongation: compound at 16.7 µg/mL; for z-score: measured here: FP z-score
[1] = measured here: total intensity read-out

Sequence of Genome polyprotein (Poliovirus type 1 (strain Mahoney)) (P03300 1749-2209 limits assumed): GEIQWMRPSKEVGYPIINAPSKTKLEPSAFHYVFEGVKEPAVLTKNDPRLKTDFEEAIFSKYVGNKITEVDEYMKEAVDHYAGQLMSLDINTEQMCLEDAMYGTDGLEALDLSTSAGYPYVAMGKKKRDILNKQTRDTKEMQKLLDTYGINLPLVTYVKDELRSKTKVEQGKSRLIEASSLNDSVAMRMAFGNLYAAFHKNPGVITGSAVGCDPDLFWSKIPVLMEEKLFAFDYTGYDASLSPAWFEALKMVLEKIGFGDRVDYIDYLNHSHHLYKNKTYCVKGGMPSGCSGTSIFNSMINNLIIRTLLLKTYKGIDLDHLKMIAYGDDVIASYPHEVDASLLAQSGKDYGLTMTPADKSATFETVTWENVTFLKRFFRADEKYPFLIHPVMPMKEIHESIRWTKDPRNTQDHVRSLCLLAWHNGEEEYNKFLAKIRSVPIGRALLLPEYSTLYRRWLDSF

CCN(CC)S(=O)(=O)c1cc(C(=O)N2CCN(Cc3ccc4c(c3)OCO4)CC2)ccc1Cl
% elongation: 109% (inactive) | z-score: 0.8 | % elongation [1]: 109%

Cc1ccc(NC(=O)C2C3C=CC4(O3)C2C(=O)N(CCCN2CCOCC2)C4C(=O)NC2CCCC(C)C2C)cc1Cl (stereo unspecified)
% elongation: 101% (inactive) | z-score: 0.1 | % elongation [1]: 103%

CC(c1ccccc1)n1c(N)c(C#N)c2nc3ccccc3nc21 (stereo unspecified)
% elongation: 97% (inactive) | z-score: -1.4 | % elongation [1]: 106%

COC(CNC(=O)c1ccc2c(c1)N(Cc1cc(C)ccc1C)C(=O)c1ccccc1S2=O)OC (stereo unspecified)
% elongation: 99% (inactive) | z-score: -1.1 | % elongation [1]: 103%

CC(C)(C)NC(=O)C1CCN(S(=O)(=O)c2ccccc2)CC1
% elongation: 101% (inactive) | z-score: 0.1 | % elongation [1]: 103%

O=C1Cc2ccccc2C(=O)N1Cc1ccccn1
% elongation: 85% (active) | z-score: -1.9 | % elongation [1]: 83%

Cc1sc2nc(COC(=O)C(NC(=O)c3ccco3)C(C)C)[nH]c(=O)c2c1C (stereo unspecified)
% elongation: 94% (inactive) | z-score: -1.2 | % elongation [1]: 219%

CN(C)/C=C1/C(=O)Nc2ccccc21
% elongation: 98% (inactive) | z-score: -0.1 | % elongation [1]: 103%

O=C(O)CSc1nnc(-c2ccccc2)n1-c1ccccc1
% elongation: 101% (inactive) | z-score: -0.2 | % elongation [1]: 102%

O=S(=O)(NC1CCCCC1N1CCCCC1)c1ccc(Cl)cc1 (stereo unspecified)
% elongation: 104% (inactive) | z-score: 0.2 | % elongation [1]: 96%

CCOC(=O)c1c(NC(=O)c2cc(-c3ccc(Cl)cc3)on2)sc2c1CCCC2
% elongation: 84% (active) | z-score: -3 | % elongation [1]: 85%

Nc1nnc(-c2ccc(Cn3c(-c4cncs4)nc4ccccc43)cc2)s1
% elongation: 63% (active) | z-score: -5.6 | % elongation [1]: 75%

Cc1ccc2[nH]c(=O)c(CNCCCN(C)C)cc2c1
% elongation: 100% (inactive) | z-score: -0.2 | % elongation [1]: 102%

CCC(=O)c1cn(CC(=O)N2CCCC2)c2ccccc12
% elongation: 107% (inactive) | z-score: 0.5 | % elongation [1]: 109%

O=C1c2ccccc2C(=O)C1c1ccc2ccccc2c1
% elongation: 93% (inactive) | z-score: -1.3 | % elongation [1]: 92%

O=C(CC12CC3CC(CC(C3)C1)C2)Nc1noc2ccccc12
% elongation: 101% (inactive) | z-score: -0.1 | % elongation [1]: 102%

O=C(CSc1nnnn1-c1ccccc1)NCCC12CC3CC(CC(C3)C1)C2
% elongation: 102% (inactive) | z-score: -0.1 | % elongation [1]: 107%

CCOc1ccc(-c2ccc(NS(=O)(=O)c3ccccc3)cc2)nn1
% elongation: 102% (inactive) | z-score: 0.9 | % elongation [1]: 104%

Cc1noc(C)c1CSc1nnc(-c2ccccc2Br)n1Cc1ccccc1
% elongation: 96% (inactive) | z-score: -0.6 | % elongation [1]: 102%

Cc1ccc2nc(CSc3nnc(-c4ccccc4)o3)cc(=O)n2c1
% elongation: 99% (inactive) | z-score: -0.7 | % elongation [1]: 92%

COc1ccc2c(c1)Cc1sc(NC(=O)c3ccccc3Br)nc1-2
% elongation: 59% (active) | z-score: -7.3 | % elongation [1]: 63%

CCOCCCNC(=O)c1c(NC(=O)Cc2coc3c(C)c(C)ccc23)sc2c1CCC2
% elongation: 116% (inactive) | z-score: 0.1 | % elongation [1]: 117%
